Measurements from PubChem BioAssay (NCI).
“And” between values parts separate entries of the source, which are not always exact repeats. Equal entries are not always repeated. About 79,000 compounds went through this panel and 15% of them were active in at least one assay; those are over-represented in the sample as a whole. Some structures have more than one record in an assay (separate samples or runs), and their calls can disagree. The source made the active and inactive calls. Cut-off read from the data, not from the text of the source: active = growth inhibition above about 70%; inactive = the rest.

Test: NCI Yeast Anticancer Drug Screen. Data for the mec2-1 strain (AID 157)
Conditions: S. cerevisiae mec2-1 strain, stronger effect = higher value
Method: Growth inhibition of yeast strains with defined genetic alterations is measured as a screen for potential anti-cancer activity. Selected strains with alterations in DNA damage repair or cell cycle control were exposed to compounds and growth inhibition was measured relative to vehicle treated controls. The strain used in this assay is mec2-1

[1] = at 5.0 µM (retest, dose inferred, filed as 0.5)
[2] = at 50.0 µM (retest, dose inferred, filed as 5.0)

Compound | growth inhibition (at 1.2 µM) | growth inhibition (at 3.7 µM) | growth inhibition [1] | growth inhibition (at 11.0 µM) | growth inhibition (at 33.0 µM) | growth inhibition [2] | growth inhibition (at 50.0 µM) | growth inhibition (at 100.0 µM)
CC1(C)N=C(N)N=C(N)N1c1cccc(N)c1.[Sn] | 2% (inactive) | 6% (inactive) | 7% (inactive) | 2% (inactive) | 15% (inactive) | 28% (inactive) | -20.9% (inactive) | 33% (inactive)
C[C@]12CCc3nonc3C1CC[C@@H]1C2CC[C@]2(C)C(=O)CCC12 (some centres not stated) | -1% (inactive) | -3% (inactive) | 26% (inactive) | 10% (inactive) | 15% (inactive) | 40% (inactive) | 33.2% (inactive) | 36% (inactive)
CCCCCCCCCCCCCCCCP(=O)(O)OP(=O)(O)OCC1OC(n2ccc(N)nc2=O)C(O)C1O (configuration not stated) | -3% (inactive) | -3% (inactive) | -9% (inactive) | -4% (inactive) | -5% (inactive) | -13% (inactive) | 80.7% (active) and -3.1% (inactive) | -3% (inactive)
CCC1(CC)C(=O)[N-]C(=O)[N-]C1=O.[Au+].[Au+].c1ccc([PH+](c2ccccc2)c2ccccc2)cc1.c1ccc([PH+](c2ccccc2)c2ccccc2)cc1 | – | – | 99% (active) | – | – | 97% (active) | 80.6% (active) | –
[Cl][Pt+2][Cl].[NH-]C1CCCC2CCC[N-]C12 (configuration not stated) | – | – | 24% (inactive) | – | – | 77% (active) | 60.4% (inactive) | –
C/C1=C\[C@@H](O)C(=O)/C=C/C=C\c2csc(n2)[C@@H](C)NC(=O)C[C@@]2(CC1)S(=O)SC(=O)[C@]2(C)O (some centres not stated) | – | – | 98% (active) | – | – | 99% (active) | 92.5% (active) | –
O=[As]c1ccc([N+](=O)[O-])cc1 (configuration not stated) | – | – | 89% (active) | – | – | 100% (active) | 99.7% (active) | –
Clc1ccc(-c2cc(=[N+]3CC[N+](=c4cc(-c5ccc(Cl)cc5)ss4)CC3)ss2)cc1 | – | – | -158% (inactive) | – | – | -3% (inactive) | 98.2% (active) | –
c1ccc(C[As+](c2ccccc2)(c2ccccc2)c2ccccc2)cc1 | – | – | 4% (inactive) | – | – | 94% (active) | 97.7% (active) | –
